In publication PMC4336329 (PLoS ONE, 2015):
In all, about 310,000 compounds went through this assay and about 14,000 (4.5%) showed an effect of 50% or more. Effects have a minus sign here. The entries come from a sample that favours strong results as a whole.

These compounds were tested against human ether-à-go-go-related gene (hERG) potassium channel (human, UniProt Q12809) (assay: primary screen, population patch clamp on CHO cells stably expressing hERG; higher = less effect of the substance).
Chain of human ether-à-go-go-related gene (hERG) potassium channel (Q12809 whole entry, looked up): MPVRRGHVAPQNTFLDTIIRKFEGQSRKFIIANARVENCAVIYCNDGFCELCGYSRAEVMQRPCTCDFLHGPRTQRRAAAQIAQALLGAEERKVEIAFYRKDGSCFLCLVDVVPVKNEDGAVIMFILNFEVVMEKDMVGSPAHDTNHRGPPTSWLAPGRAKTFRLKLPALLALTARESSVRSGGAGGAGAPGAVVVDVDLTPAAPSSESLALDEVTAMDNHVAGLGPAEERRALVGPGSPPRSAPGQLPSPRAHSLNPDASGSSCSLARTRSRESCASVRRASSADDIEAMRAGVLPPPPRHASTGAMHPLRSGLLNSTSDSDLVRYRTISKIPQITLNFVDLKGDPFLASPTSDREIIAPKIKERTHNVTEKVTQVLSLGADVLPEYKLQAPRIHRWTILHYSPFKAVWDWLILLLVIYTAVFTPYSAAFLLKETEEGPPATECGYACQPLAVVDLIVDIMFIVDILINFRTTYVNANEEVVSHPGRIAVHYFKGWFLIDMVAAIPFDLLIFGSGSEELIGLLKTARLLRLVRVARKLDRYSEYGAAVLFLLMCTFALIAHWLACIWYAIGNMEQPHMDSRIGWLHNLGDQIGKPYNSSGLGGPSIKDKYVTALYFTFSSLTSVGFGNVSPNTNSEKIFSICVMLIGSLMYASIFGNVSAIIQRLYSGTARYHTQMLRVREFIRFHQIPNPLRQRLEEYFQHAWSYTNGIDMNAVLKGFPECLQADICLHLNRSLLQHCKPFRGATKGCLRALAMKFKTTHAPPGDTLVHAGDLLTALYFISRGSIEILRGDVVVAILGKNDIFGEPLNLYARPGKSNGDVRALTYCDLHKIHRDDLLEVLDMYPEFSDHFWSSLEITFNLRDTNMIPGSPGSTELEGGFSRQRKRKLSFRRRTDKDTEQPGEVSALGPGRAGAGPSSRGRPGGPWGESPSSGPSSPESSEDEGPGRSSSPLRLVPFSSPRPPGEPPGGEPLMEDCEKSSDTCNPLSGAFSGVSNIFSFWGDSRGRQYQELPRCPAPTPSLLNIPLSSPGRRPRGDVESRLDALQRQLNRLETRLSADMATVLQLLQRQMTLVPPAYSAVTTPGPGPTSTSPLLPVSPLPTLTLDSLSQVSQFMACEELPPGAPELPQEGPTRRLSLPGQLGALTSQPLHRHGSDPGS
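Note: peak tail current of the secondary pulse compared with the same well before compound.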

Compound	hERG current change (%, negative = inhibition) at 10uM [%]
CCCn1c(SCC(=O)c2cc(OC)ccc2OC)nnc1-c1ccco1	-12.5
Cc1ccc(NC(=S)N(CCN(C)C)Cc2cc3cc(C)ccc3[nH]c2=O)cc1	-43.5
COc1ccc(-n2c(-c3ccc(Br)cc3)c[n+]3c2CCC3)cc1.[Br-]	-56
O=C(Cc1coc2cc3c(cc12)CCC3)NC1CCCCCCC1	0.532
COc1ccc(C2CC(=O)C=C(NCCC(C)C)C2)cc1 (stereo not drawn)	-73.2
COc1ccc(-c2nc(SC(CC(=O)NCc3ccccc3)c3ccc(OC)c(OC)c3)n[nH]2)cc1 (stereo not drawn)	-0.421
OCC1(Cc2ccccc2F)CCCN(Cc2c(F)ccc(F)c2F)C1 (stereo not drawn)	-55.5
COc1ccccc1OCCNC(=O)c1cc(F)c(F)cc1Cl	-2.68
COC(=O)c1cc(NC(=O)c2c(C)noc2C)ccc1N1CCOCC1	17.6
COc1cc(CN2CCN(Cc3cccc(OC)c3OC)CC2)cc(OC)c1	-34.2
COc1cc(OC)nc(NC(=S)NC(=O)c2ccccc2)n1	23.1
CN(Cc1ccccc1)S(=O)(=O)c1ccc(OCC(=O)NCc2ccncc2)cc1	-53.6
CCN(CC(=O)Nc1cccc(S(N)(=O)=O)c1)Cc1nc2ccccc2c(=O)[nH]1	3.49
Cc1ccc(CNC(=O)C2CCC(=O)N(CCc3ccccc3)C2)s1 (stereo not drawn)	-25.7
CCOC(=O)C[N+](C)(C)CCOC1CC2CCC1(C)C2(C)C.[Cl-] (stereo not drawn)	10.3
CCOC(=O)C1(CCc2ccccc2)CCN(C(=O)CCn2cnnn2)CC1	-43.2
CC(C)(C)c1ccc(C(=O)NCC(=O)OCc2ccc([N+](=O)[O-])cc2)cc1	-7.46
CC(=O)c1ccc(N2CCN(C(=O)Nc3ccc(Cl)cc3)CC2)cc1	-8.35
O=C(CF)NC(Nc1cccc2cccnc12)C(Cl)(Cl)Cl (stereo not drawn)	-5.95
CCn1c(CNC(=O)c2ccccc2F)nnc1SCC(=O)NC1CCCCC1C (stereo not drawn)	31.8
COc1ccc(OCC(O)CN(C)C(=O)/C=C/c2cccc([N+](=O)[O-])c2)cc1 (stereo not drawn)	-80.5

Compound	hERG current change (%, negative = inhibition) at 10uM [%]
CCC1CCCCN1CCCNC(=O)Cn1ncc2c([nH]c3ccc(C)cc32)c1=O (stereo not drawn)	-6.66
COc1ccc(C(=O)NC2CC2)cc1OC1CCN(C/C=C/c2ccccc2)CC1	-79.9
CC(=O)N1CCN(C(=O)c2ccc3c(c2)OCCO3)CC1	10.9
c1ccc(N2CCN(c3ncnc4sc5c(c34)CCC5)CC2)cc1	12.4
C[C@H](NC(=O)C1CCN(S(=O)(=O)c2ccccc2)CC1)C(=O)NCc1cccc(C(F)(F)F)c1	-2.33
Cc1cc(OCc2cc(C(=O)NCCN3CCCCC3CO)no2)cc(C)c1Cl (stereo not drawn)	-65.8
CC(NC(=O)C1CCN(S(=O)(=O)c2ccc3c(c2)NC(=O)CO3)CC1)c1ccccc1 (stereo not drawn)	-7.39
CCOC(=O)C1(CCOc2ccccc2)CCN(Cc2ccc(O)c(OC)c2)CC1	-75.4
CCN(CC(=O)NCc1ccc(Cl)cc1)S(=O)(=O)c1ccc(F)cc1	-19.1
O=C(c1ccc(F)cc1F)N1CCN(c2ccccn2)CC1	0.804
CCc1ccc(CN(C)C(=O)c2cc(=O)c3ccccc3o2)cc1	-66.4
CCOc1ccccc1OCCOCCN1CCN(Cc2ccccc2)CC1.O=C(O)C(=O)O	-48.5
O=C(Nc1ccc(-c2cccc(F)c2)cc1)C1CCCN(Cc2ccccn2)C1 (stereo not drawn)	-42.3
CCCCN(CC(O)COc1cccc(C)c1)CC(O)COc1cccc(C)c1 (stereo not drawn)	-81.7
CC(=O)Nc1ccc(C)cc1	12.2
CN(CC(=O)N1CCN(c2ccccn2)CC1)S(=O)(=O)c1ccccc1	-12.8
COC(=O)c1sc2nc(CN3CCOCC3)nc(N3CCOCC3)c2c1C	1.53
CCc1ccc(NC(=S)NCc2ccccc2)cc1	3.91
Cc1cc(C(=O)NNC(=O)c2sccc2C)c(C)o1	7.27
Cc1ccccc1-n1c(-c2ccc([N+](=O)[O-])cc2)nc2ccccc2c1=O	-0.532
COC(=O)CCCC(=O)N1CCC(CCC(=O)NC2CC2)CC1	16.6

Compound	hERG current change (%, negative = inhibition) at 10uM [%]
CCCNC(=O)c1cc(S(=O)(=O)N2CCc3ccccc32)cn1C	-0.715
COc1ccccc1N1CCN(C(=O)C(C)CS(=O)(=O)c2ccc3c(c2)NC(=O)CS3)CC1 (stereo not drawn)	4.07
CCN1CCCC(NC(=O)c2cc([N+](=O)[O-])ccc2OC)C1.Cl.O (stereo not drawn)	-11.8
CN(C)c1ccc(CNCC2CCCO2)cc1.Cl (stereo not drawn)	10.5
COc1ccc(-c2[nH]ncc2CN2CCN(Cc3cccs3)CC2)cc1F	-31.2
COc1ccc(C(CNC(=O)c2oc3cc(C)c(Cl)cc3c2C)N2CCCCC2)cc1 (stereo not drawn)	16.3
CCN(CC(=O)NCc1cccs1)S(=O)(=O)c1c(F)cccc1F	0.594
COc1ccc(NC(=O)CSC2=NC(=O)CC(C)=N2)cc1	15.1
CS(=O)(=O)N(CC(=O)N1CCN(Cc2ccccc2)CC1)c1ccc2c(c1)OCCO2	-5.94
Clc1ccc(-c2cc(-c3nnc4n3CCCCC4)c3ccccc3n2)cc1	-42.1
NC(=O)c1cn(-c2ccccc2)nc1-c1cccnc1	-1.67
Cc1ccc(NC(=O)[C@H](Cc2ccccc2)NC(=O)C2CCNCC2)cc1	5.64
O=C(NCc1ccc(Cl)cc1)c1cc2c(s1)CS(=O)(=O)C2	-15.1
CCOCCCNC(=O)c1cn(CC)c2ccc(S(=O)(=O)N3CCCC3)cc2c1=O	-6.08
CC(C)=CCCC(C)CN1CCC(n2nccc2NC(=O)c2cccnc2)CC1 (stereo not drawn)	-52.1
Cc1ccc(C2Oc3ccccc3C3=C2C(c2cccs2)n2ncnc2N3)cc1 (stereo not drawn)	-7.55
CC[C@@H](C)C(NC(=O)OC(C)(C)C)c1cn([C@@H](Cc2ccc(O)cc2)C(=O)N2CCN(C(=O)OC(C)(C)C)CC2)nn1 (stereo partly drawn)	-70
O=C(NCCN1CCCC1)c1ccc(CS(=O)(=O)c2c(Cl)cccc2Cl)o1	-45.5
CS(=O)(=O)O.c1ccc(-c2ccc3c(c2)c2c4n3CCN=C4CCC2)cc1	-61.5
COc1ccc(CC(C)CC(=O)NCCc2ccc(OC)c(OC)c2)cc1 (stereo not drawn)	18.9
Cc1ccc(Oc2nc(CN3CCOCC3)nc3sc4c(c23)CCC(C)C4)cc1C (stereo not drawn)	7.99

Compound	hERG current change (%, negative = inhibition) at 10uM [%]
CN(C)CCCN(C(=O)CCS(=O)(=O)c1ccccc1)c1nc2cc3c(cc2s1)OCO3.Cl	-60
Br.COc1ccc(C2=CSC3=NCCN23)cc1OC	-6.58
COc1ccccc1NC(=O)N1CCC(C(=O)c2ccc(F)cc2)CC1	0.487
CN(CCc1cn[nH]c1)Cc1nc(C(c2ccccc2)c2ccccc2)no1	-38.5
COc1cccc(/C=C2\SC(=O)N(CC(=O)NCCCn3ccnc3)C2=O)c1	-31.6
CCN1CCN(C(=O)COc2ccc3c(c2)C(=O)CC2(CCN(C(C)=O)CC2)O3)CC1	20.5
N=c1c(-c2nc3ccccc3[nH]2)cc(C(=O)c2cccs2)nn1-c1ccc(Cl)cc1	8.51
CC(CS(=O)(=O)c1ccc2c(c1)NC(=O)CS2)C(=O)N1CCN(c2cccc(Cl)c2)CC1 (stereo not drawn)	-52.1
CO/N=C(\Cn1ncc(N2CCCC2)c(Br)c1=O)c1ccc(Cl)cc1	-57.5
CCOc1ccc2nc(N3CCC(C(=O)N4CCC5(CC4)OCCO5)CC3)sc2c1	-8.46
O=C(CSc1nnc(-c2ccc(O)cc2)n1Cc1ccccc1)NNC(=O)c1ccc(Br)cc1	-4.24
O=C(CSc1nnc2c(n1)[nH]c1ccc(F)cc12)Nc1ccccc1F	19.5
CC(C)c1cc(-c2cc(-c3ccc(Cl)cc3)on2)nc(NC2CCCC2)n1	13.3
CN1CCC(N(C)S(=O)(=O)c2ccc(NC(=O)COc3ccc(F)cc3)cc2)CC1	0.996
c1ccc(CN2CCC3(CC2)Nc2ccccc2CO3)cc1	-21.9
CC(=O)Nc1ccc(N2C(=O)C3C4CC(=O)C(c5ccccc54)C3C2=O)cc1 (stereo not drawn)	7.32
COCCN(C(=O)CCC(=O)Nc1cc(C)on1)C(C(=O)NC1CCCC1)c1ccccc1C (stereo not drawn)	14.7
COc1ccc(-c2nc(CN3CCN(c4ncccn4)CC3)c(C)o2)cc1C	-21.1
